High-throughput results: PubChem BioAssay, several laboratories
NALP1 yeast inh – NALP1 inhibition; S. cerevisiae NALP1/ASC/caspase-1 growth, X-gal OD620, 72 h; 280,000 compounds, 0.61% hits; inhibition, % at 10 µM; in the data active = inhibition mostly above about 24%, no sharp cut-off; inactive = mostly below about 32%
TIM10 inh – TIM10 yeast growth inhibition | S. cerevisiae TIM10 strain growth, BacTiter-Glo luminescence, 24 h | inhibition, % at 10 µM | 330,000 compounds, 1.4% hits | AID 463195;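 active = inhibition of 40% or more at the single tested concentration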;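 note: wild-type TIM10 isogenic control strain grown at permissive 25 °C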
NLRP3 yeast inh – blocks the NALP3 inflammasome reconstituted in yeast; Yeast reconstituted NLRP3/ASC/caspase-1, beta-gal luminescence, 24 h; 330,000 compounds, 0.39% hits; inhibition, % at 10 µM; AID 2825;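 active = inhibition of 50% or more; inactive = inhibition below 50%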;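 note: plate controls were induced DMSO wells for no effect and uninduced yeast grown without galactose for full effect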
tim23-1 inh – inhibits growth of tim23-1 mutant yeast. S. cerevisiae tim23-1 growth, BacTiter-Glo luminescence, 24 h. inhibition, % at 20 µM. 330,000 compounds, 1.3% hits. AID 463212;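 active = growth inhibition of the mutant yeast at or above 50%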;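 note: temperature-sensitive mutant grown at 25 °C; plate controls were DMSO-treated mutant yeast for no effect and medium wells lacking yeast for full effect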
tim10-1 inh – inhibits growth of tim10-1 mutant yeast; S. cerevisiae tim10-1 ts strain growth, BacTiter-Glo, 24 h; inhibition, % at 20 µM; 330,000 compounds, 2.2% hits; AID 463190;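 active = inhibition of at least 40%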;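 note: mutant grown at 25 °C; 0% = DMSO wells with yeast and 100% = wells holding no yeast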
PfHsp90 yeast 2 – growth inhibition of yeast expressing Plasmodium Hsp90; inhibition, % at 9.4 µM; 310,000 compounds, 0.32% hits; S. cerevisiae expressing PfHsp90, BacTiter-Glo ATP, 48 h; yeast lacking PDR1 and PDR3 efflux regulators; AID 504621;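 active = every replicate shows inhibition above about 80%, whatever the replicate mean, limit read from the data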;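 note: 0% = DMSO neutral controls and 100% = 20 µM radicicol positive controls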
tim10-1 conf – confirmation of tim10-1 mutant yeast growth inhibitors | shares compounds with tim10-1 inh | S. cerevisiae tim10-1 ts strain growth, BacTiter-Glo, 24 h | inhibition, % at 20 µM | 7,400 compounds, 56% hits;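 active = inhibition of yeast growth at or above a set limit in either of two repeat tests at 20 µM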;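 note: tim10-1 mutant grown at permissive 25 °C to find synthetic lethal compounds; 0% = DMSO yeast wells and 100% = medium wells without yeast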
* marks the source's active call; other numbers are inactive results; . = not tested or not shown. In the library only some 4.2% were active in any assay of this set; here they are far more common.

SMILES | NALP1 yeast inh | TIM10 inh | NLRP3 yeast inh | tim23-1 inh | tim10-1 inh | PfHsp90 yeast 2 | tim10-1 conf
O=Cc1ccccc1Oc1nc(N2CCOCC2)nc(N2CCOCC2)n1 | 3 | 33 | 3 | 47 | 45* | 6 | 41*
COc1ccc(/C=C/C(=O)NC(=S)NNC(=O)[C@H]2C[C@@H]2c2ccccc2)cc1OC | -9 | 4 | 3 | 1 | 48* | -68 | 11
CCOC(=O)c1cnc2c(OC)cccc2c1N1CCN(c2ccccn2)CC1 | 36 | 20 | -1 | 37 | 48* | -8 | 21
O=C(N1CCCCCC1)n1c(Cc2ccccc2)nc2ccccc21 | 6 | 36 | 19 | 23 | 41* | 32 | 42*
CCn1c2c(c3cc(Cl)ccc31)CCCC2=O | 22 | -26 | 44 | -2 | 13 | 2 | .
O=C(Nc1ccccc1C(=O)O)c1ccc(NC(=O)C2CCCCC2)cc1 | -14 | 10 | 0 | 2 | -9 | -12 | .
Cc1ccc(C(=O)O/N=C(\N)c2ccc(Br)cc2)cc1 | 6 | 23 | 21 | 21 | -25 | 3 | .
COc1ccc(C2CC(c3cccs3)=NN2C(=O)CSC2=NN3CCCC(=O)N=C3S2)cc1 (stereo not given) | 28 | 24 | 3 | 43 | 41* | -4 | 23
CCCCCC(O)CCCC(=O)O (stereo not given) | . | . | . | . | . | 5 | .
O=C(COc1ccc(C(=O)NCCN2CCOCC2)cc1)Nc1cccc(C(F)(F)F)c1 | . | 1 | 8 | -20 | -7 | -2 | .
COc1ccc(Cl)cc1NC(=S)NCc1ccco1 | -12 | 20 | 2 | 35 | 55* | . | 36*
CC(=O)Nc1ccc(S(=O)(=O)N2CCN(C(=O)c3ncoc3-c3ccccc3C)CC2)cc1 | 12 | -7 | 7 | 5 | -14 | -2 | .
CCOC(=O)COn1c(=O)c(-c2cc3ccccc3o2)[n+]([O-])c2ccccc21 | -4 | 7 | 21 | 29 | 44* | . | 12
CCC(C)c1ccc(NC(=O)Nc2cnccn2)cc1 (stereo not given) | 32 | 23 | 21 | 22 | 22 | 5 | .
Cc1ccn2c(CNCC3COCCO3)c(C(=O)N3CCCCCC3)nc2c1 (stereo not given) | -1 | 4 | 0 | -1 | 10 | -12 | .
O=C(NNC(=S)Nc1cccc(C(F)(F)F)c1)c1ccc(Cl)cc1Cl | 13 | 17 | 16 | 40 | 52* | -32 | 46*
CCc1ccccc1NC(=O)CNC(=O)c1cc(C2CC2)nc2c1cnn2C(C)C | . | -8 | 6 | 30 | 3 | -9 | .
COc1cccc2c1C(=O)c1c(O)c3c(c(O)c1C2=O)C[C@@](O)(C(=O)CO)C[C@@H]3OC1CC(N)C(O)C(C)O1 (stereo not given in full) | . | . | . | . | . | -18 | .
COc1nccnc1NS(=O)(=O)c1ccc(N)cc1 | 0 | 5 | 7 | 11 | 2 | 8 | .
S=c1[nH]nc(C23CC4CC(CC(C4)C2)C3)n1Cc1ccco1 | 11 | 22 | 14 | 24 | 40* | 22 | 25
Cc1cccc(NC(=S)NC(=O)c2ccc(Br)o2)c1C | -25 | -2 | 45 | -1 | -4 | 14 | .
CN1CCN(C(=O)c2ccccc2NS(=O)(=O)c2ccc(F)cc2)CC1 | . | 9 | 20 | 10 | 5 | . | .
O=C(NNC(=O)C1CC1)c1cc(=O)[nH]c2ccccc12 | . | -8 | 5 | 2 | -11 | -1 | .
Cc1nc(SCC(=O)N2CCN(c3ccccc3)CC2)c2oc3ccccc3c2n1 | 11 | 31 | 43 | 40 | 48* | -23 | 43*
CCCN(CCC)S(=O)(=O)c1ccc(C(=O)Nc2nnc(-c3cc(OC)cc(OC)c3)o2)cc1 | 3 | 22 | 13 | -5 | 41* | -46 | 8
SMILES | NALP1 yeast inh | TIM10 inh | NLRP3 yeast inh | tim23-1 inh | tim10-1 inh | PfHsp90 yeast 2 | tim10-1 conf
CCc1noc(C)c1C(=O)N(CC(C)C)c1c(N)n(Cc2ccccc2)c(=O)[nH]c1=O | . | -3 | 6 | -11 | 6 | 1 | .
COC(=O)C1=C(C(=O)OC)[C@@H]2N(C)c3ccccc3[C@@]23C[C@@H](C(=O)OC)N(C(=O)c2cccs2)C3=N1 | . | 27 | 3 | 20 | 17 | -21 | .
O=C(C1CCN(c2ncnc3c2nc2n3CCCCC2)CC1)N1CCN(c2ccc(F)cc2)CC1 | 8 | -63 | 17 | -28 | 44* | -5 | -97
O=C(O)C1OC(C(=O)O)C(C(=O)O)C1C(=O)O (stereo not given) | . | . | . | . | . | -19 | .
COc1ccc(CN(C)C(=O)COC(=O)c2ccc(-c3ccccc3)cc2)c(OC)c1OC | . | 19 | 49 | 29 | 12 | -14 | .
Cc1cn(CC(=O)NCc2ccc(N(C)C)cc2)c(=O)[nH]c1=O | . | . | . | . | . | -10 | .
N/C(CCS(=O)(=O)c1ccc(Cl)cc1)=N\OC(=O)c1ccc(Cl)cc1 | . | 24 | 11 | 15 | 20 | 8 | .
Cc1nc2scc(C)n2c(=O)c1S(=O)(=O)Nc1ccc(N2CCOCC2)c(Cl)c1 | -9 | 5 | 2 | 26 | -18 | 17 | .
COc1ccc(/C=N/NC(=O)c2nc(-c3ccccc3)n(-c3ccccc3)n2)c(O)c1 | 0 | -5 | 10 | -6 | 8 | -4 | .
Cc1ccccc1Nc1nc(-c2cccnc2)nc2ccccc12 | 3 | -13 | 21 | 45 | 43* | 3 | 19
Cc1cccc(OCc2nnc(SC(C)C(=O)O)n2-c2ccccc2)c1 (stereo not given) | 14 | 1 | -1 | 7 | 7 | -7 | .
FC(F)(F)c1cccc(N2CCN(c3ccc4nnc(-c5ccccc5)n4n3)CC2)c1 | 19 | 31 | 6 | 20 | 49* | 27 | 21
CC(NC(=O)c1ccc(F)cc1)c1nc2ccccc2n1Cc1ccccc1F (stereo not given) | 15 | 8 | 4 | 27 | 42* | 11 | 29*
O=C(NC1CCCCC1)c1ccc(-c2cccc([N+](=O)[O-])c2)o1 | 17 | 28 | 17 | 40 | 41* | -8 | 25
O=C(Nc1cccc(C(F)(F)F)c1)N(Cc1ccc(Cl)cc1)CC(O)C(F)(F)F (stereo not given) | 12 | 18 | 6 | 44 | 47* | 48 | 26
CC1C2CC(C(CN(C)C)/C2=N/O)C1(C)C (stereo not given) | 9 | -5 | 0 | 16 | 44* | 13 | 9
Cn1c(=O)oc2cc(S(=O)(=O)N3CCN(c4ccccc4F)CC3)ccc21 | 4 | 4 | 10 | 5 | -6 | -5 | .
CC(=O)Nc1ccc2c(c1)nc(C)n2-c1ccccc1 | -3 | -6 | 22 | -7 | -9 | -11 | .
O=C(NC1CCCC1)c1sc(=S)n2c1[nH]c(=O)c1ccccc12 | -9 | 24 | -20 | 23 | 47* | . | 26
CCC(C)(C)C(=O)Nc1ncc(S(=O)(=O)c2ccc([N+](=O)[O-])cc2)s1 | 8 | 16 | 15 | 16 | 42* | 0 | 27
CC1=NN(c2ccccc2)C(=O)/C1=C/c1cccc(C)c1 | 12 | 20 | 6 | 35 | 14 | 24 | .
COc1ccc(S(=O)(=O)n2c([N+](=O)[O-])cnc2C)c(C)c1C | 5 | -7 | 20 | 10 | -3 | -1 | .
